Experimental data taken from paper PMC11006913.
Substitutions are numbered along the chain they refer to.

Legend:
Assay in all cases: PBM; 200 nM protein, PBS
Details in all cases: dsDNA, one strand shown
NKX2-5 [1] = target: NKX2-5 (Homo sapiens, UniProt P52952 125-210, R139K)
HOXA4 [2] = target: HOXA4 (Homo sapiens, UniProt Q00056 201-287, W262R)
HOXA4 [3] = target: HOXA4 (Homo sapiens, UniProt Q00056 201-287, R217L)
ALX1 [4] = target: ALX1 (Homo sapiens, UniProt Q15699 118-204, L144V)
ALX1 [5] = target: ALX1 (Homo sapiens, UniProt Q15699 118-204, L144R)
HOXA4 [6] = target: HOXA4 (Homo sapiens, UniProt Q00056 201-287)
ALX1 [7] = target: ALX1 (Homo sapiens, UniProt Q15699 118-204)
HOXA4 [8] = target: HOXA4 (Homo sapiens, UniProt Q00056 201-287, W262F)
NKX2-5 [9] = target: NKX2-5 (Homo sapiens, UniProt P52952 125-210)
SIX6 [10] = target: T1, SIX6 (Homo sapiens, UniProt O95475 114-200, L167I)
T1 sequence: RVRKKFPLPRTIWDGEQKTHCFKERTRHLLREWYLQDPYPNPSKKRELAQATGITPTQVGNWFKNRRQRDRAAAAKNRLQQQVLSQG

SIX6 [11] = target: T2, SIX6 (Homo sapiens, UniProt O95475 114-200, L143V)
T2 sequence: T1 sequence with L30V, I54L

SIX6 [12] = target: T3, SIX6 (Homo sapiens, UniProt O95475 114-200, H141N)
T3 sequence: T1 sequence with H28N, I54L

SIX6 [13] = target: T4, SIX6 (Homo sapiens, UniProt O95475 114-200, T165P)
T4 sequence: T1 sequence with T52P, I54L

SIX6 [14] = target: T5, SIX6 (Homo sapiens, UniProt O95475 114-200, L167M)
T5 sequence: T1 sequence with I54M

SIX6 [15] = target: T6, SIX6 (Homo sapiens, UniProt O95475 114-200, L143M)
T6 sequence: T1 sequence with L30M, I54L

SIX6 [16] = target: T7, SIX6 (Homo sapiens, UniProt O95475 114-200, L143I)
T7 sequence: T1 sequence with L30I, I54L

SIX6 [17] = target: T8, SIX6 (Homo sapiens, UniProt O95475 114-200, T165G)
T8 sequence: T1 sequence with T52G, I54L

HOXA2 [18] = target: HOXA2 (Homo sapiens, UniProt O43364 129-215, R185T)
SIX6 [19] = target: T9, SIX6 (Homo sapiens, UniProt O95475 114-200, T139Q)
T9 sequence: T1 sequence with T26Q, I54L

SIX6 [20] = target: T10, SIX6 (Homo sapiens, UniProt O95475 114-200, T165A)
T10 sequence: T1 sequence with T52A, I54L

HOXA2 [21] = target: HOXA2 (Homo sapiens, UniProt O43364 129-215, R185K)
SIX6 [22] = target: T11, SIX6 (Homo sapiens, UniProt O95475 114-200, L167V)
T11 sequence: T1 sequence with I54V

SIX6 [23] = target: T12, SIX6 (Homo sapiens, UniProt O95475 114-200)
T12 sequence: T1 sequence with I54L

SIX6 [24] = target: T13, SIX6 (Homo sapiens, UniProt O95475 114-200, T165I)
T13 sequence: T1 sequence with T52I, I54L

HOXA2 [25] = target: HOXA2 (Homo sapiens, UniProt O43364 129-215, Y150S)
HOXA2 [26] = target: HOXA2 (Homo sapiens, UniProt O43364 129-215)
HOXA7 [27] = target: HOXA7 (Homo sapiens, UniProt P31268 116-202)
HOXA7 [28] = target: HOXA7 (Homo sapiens, UniProt P31268 116-202, W177C)
VAX1 [29] = target: VAX1 (Homo sapiens, UniProt Q5SQQ9 86-172)
VAX1 [30] = target: VAX1 (Homo sapiens, UniProt Q5SQQ9 86-172, T142I)
VAX1 [31] = target: VAX1 (Homo sapiens, UniProt Q5SQQ9 86-172, K157R)
NKX2-6 = target: T14, NKX2-6 (Homo sapiens, UniProt A6NCS4 118-204, R150C)
T14 sequence: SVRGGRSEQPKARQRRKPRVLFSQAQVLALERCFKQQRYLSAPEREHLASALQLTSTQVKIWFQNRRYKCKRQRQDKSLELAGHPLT

Chain of HOXA4 (Homo sapiens, UniProt Q00056 201-287) (Q00056 201-287): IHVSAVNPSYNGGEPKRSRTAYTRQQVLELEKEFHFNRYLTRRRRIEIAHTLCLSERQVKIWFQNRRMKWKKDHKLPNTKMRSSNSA
Chain of NKX2-5 (Homo sapiens, UniProt P52952 125-210, R139K) (P52952 125-210 R139K): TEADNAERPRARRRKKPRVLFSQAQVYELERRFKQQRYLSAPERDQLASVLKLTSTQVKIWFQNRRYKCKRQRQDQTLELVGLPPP
Chain of HOXA4 (Homo sapiens, UniProt Q00056 201-287, W262F) (Q00056 201-287 W262F): as the sequence (Q00056 201-287) above, with W62F counted along it
Chain of HOXA4 (Homo sapiens, UniProt Q00056 201-287, R217L) (Q00056 201-287 R217L): as the sequence (Q00056 201-287) above, with R17L counted along it
Chain of NKX2-5 (Homo sapiens, UniProt P52952 125-210) (P52952 125-210): as the sequence (P52952 125-210 R139K) above, with K15R counted along it
Chain of HOXA4 (Homo sapiens, UniProt Q00056 201-287, W262R) (Q00056 201-287 W262R): as the sequence (Q00056 201-287) above, with W62R counted along it
Chain of HOXA2 (Homo sapiens, UniProt O43364 129-215, Y150S) (O43364 129-215 Y150S): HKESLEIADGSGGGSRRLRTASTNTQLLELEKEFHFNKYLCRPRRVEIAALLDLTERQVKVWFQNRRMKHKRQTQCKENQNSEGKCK
Chain of HOXA2 (Homo sapiens, UniProt O43364 129-215, R185K) (O43364 129-215 R185K): as the sequence (O43364 129-215 Y150S) above, with S22Y, R57K counted along it
Chain of HOXA2 (Homo sapiens, UniProt O43364 129-215, R185T) (O43364 129-215 R185T): as the sequence (O43364 129-215 Y150S) above, with S22Y, R57T counted along it
Chain of HOXA2 (Homo sapiens, UniProt O43364 129-215) (O43364 129-215): as the sequence (O43364 129-215 Y150S) above, with S22Y counted along it
Chain of ALX1 (Homo sapiens, UniProt Q15699 118-204) (Q15699 118-204): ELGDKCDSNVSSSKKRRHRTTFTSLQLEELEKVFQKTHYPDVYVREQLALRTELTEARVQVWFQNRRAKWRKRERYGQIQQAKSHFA
Chain of VAX1 (Homo sapiens, UniProt Q5SQQ9 86-172) (Q5SQQ9 86-172): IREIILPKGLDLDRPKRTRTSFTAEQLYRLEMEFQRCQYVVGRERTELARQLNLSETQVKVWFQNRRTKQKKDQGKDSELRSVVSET
Chain of VAX1 (Homo sapiens, UniProt Q5SQQ9 86-172, T142I) (Q5SQQ9 86-172 T142I): as the sequence (Q5SQQ9 86-172) above, with T57I counted along it
Chain of ALX1 (Homo sapiens, UniProt Q15699 118-204, L144R) (Q15699 118-204 L144R): as the sequence (Q15699 118-204) above, with L27R counted along it
Chain of VAX1 (Homo sapiens, UniProt Q5SQQ9 86-172, K157R) (Q5SQQ9 86-172 K157R): as the sequence (Q5SQQ9 86-172) above, with K72R counted along it
Chain of HOXA7 (Homo sapiens, UniProt P31268 116-202) (P31268 116-202): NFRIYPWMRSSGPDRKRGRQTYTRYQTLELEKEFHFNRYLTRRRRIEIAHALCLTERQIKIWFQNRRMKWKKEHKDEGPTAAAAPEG
Chain of HOXA7 (Homo sapiens, UniProt P31268 116-202, W177C) (P31268 116-202 W177C): as the sequence (P31268 116-202) above, with W62C counted along it
Chain of ALX1 (Homo sapiens, UniProt Q15699 118-204, L144V) (Q15699 118-204 L144V): as the sequence (Q15699 118-204) above, with L27V counted along it

## CCCAACGG
NKX2-5 [1]
  binding signal: 8.75 upbm affinity estimate (log intensity, higher = more binding, comparable within an allelic series)
HOXA4 [2]
  binding signal: 9.93 upbm affinity estimate (log intensity, higher = more binding, comparable within an allelic series)
HOXA4 [3]
  binding signal: 9.99 upbm affinity estimate (log intensity, higher = more binding, comparable within an allelic series)
ALX1 [4]
  binding signal: 6.54 upbm affinity estimate (log intensity, higher = more binding, comparable within an allelic series)
ALX1 [5]
  binding signal: 6.52 upbm affinity estimate (log intensity, higher = more binding, comparable within an allelic series)
HOXA4 [6]
  binding signal: 9.83 upbm affinity estimate (log intensity, higher = more binding, comparable within an allelic series)
ALX1 [7]
  binding signal: 6.46 upbm affinity estimate (log intensity, higher = more binding, comparable within an allelic series)
HOXA4 [8]
  binding signal: 10 upbm affinity estimate (log intensity, higher = more binding, comparable within an allelic series)
NKX2-5 [9]
  binding signal: 8.76 upbm affinity estimate (log intensity, higher = more binding, comparable within an allelic series)

## CCCTCCGG
NKX2-5 [1]
  binding signal: 8.58 upbm affinity estimate (log intensity, higher = more binding, comparable within an allelic series)
SIX6 [10]
  binding signal: 9.04 upbm affinity estimate (log intensity, higher = more binding, comparable within an allelic series)
SIX6 [11]
  binding signal: 8.92 upbm affinity estimate (log intensity, higher = more binding, comparable within an allelic series)
SIX6 [12]
  binding signal: 9.12 upbm affinity estimate (log intensity, higher = more binding, comparable within an allelic series)
SIX6 [13]
  binding signal: 8.9 upbm affinity estimate (log intensity, higher = more binding, comparable within an allelic series)
SIX6 [14]
  binding signal: 9.06 upbm affinity estimate (log intensity, higher = more binding, comparable within an allelic series)
SIX6 [15]
  binding signal: 8.95 upbm affinity estimate (log intensity, higher = more binding, comparable within an allelic series)
SIX6 [16]
  binding signal: 8.91 upbm affinity estimate (log intensity, higher = more binding, comparable within an allelic series)
SIX6 [17]
  binding signal: 9.05 upbm affinity estimate (log intensity, higher = more binding, comparable within an allelic series)
HOXA2 [18]
  binding signal: 7.03 upbm affinity estimate (log intensity, higher = more binding, comparable within an allelic series)
SIX6 [19]
  binding signal: 9.08 upbm affinity estimate (log intensity, higher = more binding, comparable within an allelic series)
SIX6 [20]
  binding signal: 9.09 upbm affinity estimate (log intensity, higher = more binding, comparable within an allelic series)
HOXA2 [21]
  binding signal: 10.1 upbm affinity estimate (log intensity, higher = more binding, comparable within an allelic series)
SIX6 [22]
  binding signal: 9.06 upbm affinity estimate (log intensity, higher = more binding, comparable within an allelic series)
SIX6 [23]
  binding signal: 9.06 upbm affinity estimate (log intensity, higher = more binding, comparable within an allelic series)
SIX6 [24]
  binding signal: 9.01 upbm affinity estimate (log intensity, higher = more binding, comparable within an allelic series)
HOXA2 [25]
  binding signal: 10.3 upbm affinity estimate (log intensity, higher = more binding, comparable within an allelic series)
HOXA2 [26]
  binding signal: 6.99 upbm affinity estimate (log intensity, higher = more binding, comparable within an allelic series)
NKX2-5 [9]
  binding signal: 8.53 upbm affinity estimate (log intensity, higher = more binding, comparable within an allelic series)

## CCGGACCG
NKX2-5 [1]
  binding signal: 8.49 upbm affinity estimate (log intensity, higher = more binding, comparable within an allelic series)
HOXA7 [27]
  binding signal: 8.43 upbm affinity estimate (log intensity, higher = more binding, comparable within an allelic series)
HOXA7 [28]
  binding signal: 8.36 upbm affinity estimate (log intensity, higher = more binding, comparable within an allelic series)
NKX2-5 [9]
  binding signal: 8.49 upbm affinity estimate (log intensity, higher = more binding, comparable within an allelic series)

## CAGCCCCC
NKX2-5 [1]
  binding signal: 8.75 upbm affinity estimate (log intensity, higher = more binding, comparable within an allelic series)
HOXA4 [2]
  binding signal: 9.74 upbm affinity estimate (log intensity, higher = more binding, comparable within an allelic series)
HOXA4 [3]
  binding signal: 9.65 upbm affinity estimate (log intensity, higher = more binding, comparable within an allelic series)
HOXA4 [6]
  binding signal: 9.71 upbm affinity estimate (log intensity, higher = more binding, comparable within an allelic series)
VAX1 [29]
  binding signal: 7.33 upbm affinity estimate (log intensity, higher = more binding, comparable within an allelic series)
VAX1 [30]
  binding signal: 7.4 upbm affinity estimate (log intensity, higher = more binding, comparable within an allelic series)
HOXA4 [8]
  binding signal: 9.62 upbm affinity estimate (log intensity, higher = more binding, comparable within an allelic series)
VAX1 [31]
  binding signal: 7.13 upbm affinity estimate (log intensity, higher = more binding, comparable within an allelic series)
NKX2-5 [9]
  binding signal: 8.67 upbm affinity estimate (log intensity, higher = more binding, comparable within an allelic series)

## CACAAGTG
NKX2-5 [1]
  binding signal: 12.4 upbm affinity estimate (log intensity, higher = more binding, comparable within an allelic series)
NKX2-6
  binding signal: 11.6 upbm affinity estimate (log intensity, higher = more binding, comparable within an allelic series)

## CCCCCAAC
NKX2-5 [1]
  binding signal: 8.66 upbm affinity estimate (log intensity, higher = more binding, comparable within an allelic series)
HOXA4 [2]
  binding signal: 9.78 upbm affinity estimate (log intensity, higher = more binding, comparable within an allelic series)
HOXA2 [18]
  binding signal: 6.99 upbm affinity estimate (log intensity, higher = more binding, comparable within an allelic series)
HOXA4 [3]
  binding signal: 9.67 upbm affinity estimate (log intensity, higher = more binding, comparable within an allelic series)
HOXA2 [21]
  binding signal: 10.3 upbm affinity estimate (log intensity, higher = more binding, comparable within an allelic series)
HOXA4 [6]
  binding signal: 9.61 upbm affinity estimate (log intensity, higher = more binding, comparable within an allelic series)
HOXA2 [25]
  binding signal: 10.3 upbm affinity estimate (log intensity, higher = more binding, comparable within an allelic series)
HOXA4 [8]
  binding signal: 9.75 upbm affinity estimate (log intensity, higher = more binding, comparable within an allelic series)
HOXA2 [26]
  binding signal: 6.95 upbm affinity estimate (log intensity, higher = more binding, comparable within an allelic series)
NKX2-5 [9]
  binding signal: 8.6 upbm affinity estimate (log intensity, higher = more binding, comparable within an allelic series)

## GCGGCCCA
NKX2-5 [1]
  binding signal: 8.95 upbm affinity estimate (log intensity, higher = more binding, comparable within an allelic series)
SIX6 [10]
  binding signal: 8.92 upbm affinity estimate (log intensity, higher = more binding, comparable within an allelic series)
SIX6 [11]
  binding signal: 8.97 upbm affinity estimate (log intensity, higher = more binding, comparable within an allelic series)
SIX6 [12]
  binding signal: 8.91 upbm affinity estimate (log intensity, higher = more binding, comparable within an allelic series)
SIX6 [13]
  binding signal: 9.19 upbm affinity estimate (log intensity, higher = more binding, comparable within an allelic series)
SIX6 [14]
  binding signal: 8.93 upbm affinity estimate (log intensity, higher = more binding, comparable within an allelic series)
SIX6 [15]
  binding signal: 8.95 upbm affinity estimate (log intensity, higher = more binding, comparable within an allelic series)
SIX6 [16]
  binding signal: 8.94 upbm affinity estimate (log intensity, higher = more binding, comparable within an allelic series)
SIX6 [17]
  binding signal: 8.87 upbm affinity estimate (log intensity, higher = more binding, comparable within an allelic series)
SIX6 [19]
  binding signal: 8.74 upbm affinity estimate (log intensity, higher = more binding, comparable within an allelic series)
SIX6 [20]
  binding signal: 8.92 upbm affinity estimate (log intensity, higher = more binding, comparable within an allelic series)
SIX6 [22]
  binding signal: 8.8 upbm affinity estimate (log intensity, higher = more binding, comparable within an allelic series)
SIX6 [23]
  binding signal: 8.92 upbm affinity estimate (log intensity, higher = more binding, comparable within an allelic series)
SIX6 [24]
  binding signal: 8.91 upbm affinity estimate (log intensity, higher = more binding, comparable within an allelic series)
NKX2-5 [9]
  binding signal: 8.97 upbm affinity estimate (log intensity, higher = more binding, comparable within an allelic series)
